Pf growth 48h – inhibits P. falciparum growth in the first generation, 48 h; Potency, µM (top dose mostly 28.7 µM), inactives show at the top dose activity change, negative = inhibition, most hits filed as inhibitors; P. falciparum luciferase growth in erythrocytes, 48 h; 310,000 compounds, 5.9% hits; also: potency is read from the fitted curve at half-maximal effect
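Erythrocytes infected with P. falciparum carrying an integrated firefly luciferase reporter (2% hematocrit, 0.1% parasitemia final) were exposed to compounds in RPMI 1640 with 0.5% Albumax at 37 C, 5% CO2. Growth inhibition was scored as reduced luminescence.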
MARV entry inh – inhibitors of Marburg virus binding or cell entry | Marburg virus pseudotyped entry inhibition, cell reporter | Potency, µM (series often up to 37.8 µM), for the others: at the top dose activity change, negative = inhibition, usual class: inhibitors | 300,000 compounds, 1.8% hits; calls by dose curve; tested in HEK293 cells; also: potency is read from the fitted curve at half-maximal effect
Lassa entry inh – Lassa virus entry inhibition | Lassa virus pseudotype entry inhibition, cell reporter | Potency, µM (series often up to 37.9 µM), inactives show top-dose activity change, negative = inhibition, hits mostly inhibitors | 300,000 compounds, 1.2% hits; calls by dose curve; tested in HEK293 cells; also: potency is read from the fitted curve at half-maximal effect; nearly all actives have a fitted effect of over 50% in size
Pf growth 96h – inhibits malaria parasite growth, 96 h; P. falciparum luciferase reporter growth, 96 h; Potency, µM (series often up to 28.7 µM), for the others: at the top dose activity change, negative = inhibition, hits mostly inhibitors; 320,000 compounds, 6.9% hits; AID 504834; also: potency is read from the fitted curve at half-maximal effect
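Readout is luminescence from an integrated firefly luciferase in P. falciparum. Red cells, 2% hematocrit and 0.05% parasitemia final, were cultured with compound through two parasite generations (96 hours) at 37 C, 5% CO2.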
HCMV inh – inhibitors of human cytomegalovirus | 410,000 compounds, 4.5% hits | activity change, negative = inhibition, % at 57.5 µM | HFF cells, HCMV-luciferase reporter, 72 h; stronger effect = lower value; in the data active = activity change below about -60%; inconclusive = no clear call, values can overlap the other calls; inactive = above about -39%
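Inhibition of viral replication was scored as loss of reporter luminescence in HFFs infected with HCMV-luciferase (MOI 1 PFU/cell) for 72 h; compounds tested at 2 doses, normalized to buffer and Salinomycin controls.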
HCV inhibitor – HCV inhibition; Huh7.5.1 HCVcc-Cre infection, luciferase reporter, 44 h; Potency, µM (highest dose often 41.8 µM), for the others: top-dose activity change, negative = inhibition, actives largely listed as inhibitors; 340,000 compounds, 3.4% hits; AID 651820; also: potency is read from the fitted curve at half-maximal effect
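HCVcc-Cre virus at an moi near 0.5 was added right after compound to cells cultured 4 h from seeding (1,000 cells/well). Luciferase activity was determined 44 h later, 15 min after substrate addition at RT.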
* hit, by the source's call; ? = inconclusive; · = not tested or not shown; ! = not confirmed by another sample; [ ] = remark or other dose. Only some compounds are listed: those with a hit (about 14% of all), similar ones and a draw of the others. Unless noted, calls follow the shape of the dose curve; as a rule, active = well fitted inhibition curve with a large enough effect; inconclusive = small, poorly fitted or top-dose-only effect, or another doubt; inactive = no such curve, though single readings can be large or run the other way. % is scaled to controls: 0 for no effect and ±100 for the full control effect.

SMILES	Pf growth 48h	MARV entry inh	Lassa entry inh	Pf growth 96h	HCMV inh	HCV inhibitor
O=C(O)c1cccc(COc2ccccc2Cl)c1	13.7%	0.411µM*	0.517µM*	·	?	13.3%
Cc1cccc(N2CC(C(=O)Nc3nnc(SCCN4CCOCC4)s3)CC2=O)c1 (stereo not drawn)	-14.4%	?	10.4%	?	0.7	-19.9%
O=C(c1cccs1)N1CCC(N2CCN(c3ccccc3)CC2)CC1	0.8%	-28.1%[46.1 µM]	-11.5%	3.29µM*	-1.3	-5.6%
O=C(Nc1ccc(Oc2ccccc2)nc1)C1CCCCN1Cc1cccc(O)c1 (stereo not drawn)	?	?	?	5.86µM*	11.0	?
COc1c2ccccc2nc2ccccc12	2.08µM*	-9.5%[46.1 µM]	2.3%[46.1 µM]	125.5%	-34.9	-23.8%
COc1ccc(S(=O)(=O)N[C@H]2CC[C@H](CCNC(=O)c3ccccc3F)O[C@@H]2CO)cc1	·	·	·	·	18.7	·
Cc1ccc(S(=O)(=O)N(CC(=O)NCCSc2ccccn2)c2cc(C)cc(C)c2)cc1	?	?	?	?	-16.5	?
Cc1cccc(N2CCN(C(=O)CSc3nnnn3C3CC3)CC2)c1C	?	·	·	?	-24.8	13.3%
CCCN(CC1CC1)C(=S)NC(=O)c1cc(Br)ccc1Cl	13.1µM*	-34.3%	-33.8%	?	13.8	-1.7%
COc1ccc(N2CCN(C(CNS(=O)(=O)c3ccc(OC)c(C)c3)c3ccco3)CC2)cc1 (stereo not drawn)	·	·	5.62µM*	·	-28.0	·
Cc1ccc2[nH]c(O)c(N=NC(N)=S)c2c1	?	·	·	?	-38.1	1.7%
CCOC(=O)C1(C)CCN1C(=O)c1ccccc1 (stereo not drawn)	·	·	·	·	-0.3	·
c1ccc2c(c1)CC(N1CCCCC1)c1ccccc1N2 (stereo not drawn)	-18.0%	-18.0%	-0.8%	0.0%	-37.0	11.9%
NC(=O)C(c1ccc(Br)cc1)c1ccc(C(=O)c2ccccc2)cc1 (stereo not drawn)	-0.8%	?	?	5.0%	-33.8	10µM*
O=[N+]([O-])c1cccnc1N1CCN(Cc2ccc3c(c2)OCO3)CC1	-3.0%	2.3%	-0.4%	?	-15.9	2.3%
Cc1ccccc1C(=O)NC(NC(=O)c1ccccc1C)c1cccc([N+](=O)[O-])c1	27.1%	?	?	1.65µM*	-36.2	4.0%
CCOc1ccc(CCNC(=O)COC(=O)c2cccc(S(=O)(=O)N3CCCC3)c2)cc1OCC	-15.3%	-12.3%	-0.4%	-12.3%	6.0	6.0%
COc1ccccc1Nc1nn2c(=O)c3ccc(C(=O)NCc4ccc(F)cc4)cc3nc2s1	·	·	?	·	-90.2*	·
Cc1ccc(N(CC(=O)NCC2CCCO2)C(=O)CCC(=O)Nc2ccccn2)cc1 (stereo not drawn)	-7.1%	0.3%[46.1 µM]	5.1%	0.586µM*	-3.7	5.0%
Nc1nc2n(n1)[C@@H](c1cccs1)C[C@H](c1ccc(F)cc1)N2	·	-0.6%	·	·	·	·
CN(c1ccc(OCC(=O)N2CCCCC2)cc1)S(=O)(=O)c1cccs1	-5.1%	0.1%	?	?	-8.2	-8.1%
O=C(Cn1cnc([N+](=O)[O-])c1)NCc1ccc(F)cc1	0.8%	-24.7%	-10.5%	6.57µM*	2.8	10.2%
Cc1ccc(-c2nc(CS(=O)CC(=O)N3CCN(c4ccc(F)cc4)CC3)c(C)o2)cc1 (stereo not drawn)	3.9%	?	?	?	-63.2*!	?
CC1CCC2(CC1)NC(=O)N(CC(=O)Nc1cccc(S(=O)(=O)N3CCCCC3)c1)C2=O (stereo not drawn)	·	·	·	·	-25.6	25.1µM*
Cc1cccc(N(CC(=O)NC2CCCC2)C(=O)CCCC(=O)Nc2ccccn2)c1	·	-0.9%	10.4%	·	52.4	0.9%
SMILES	Pf growth 48h	MARV entry inh	Lassa entry inh	Pf growth 96h	HCMV inh	HCV inhibitor
Cc1ccc(O)c(CNc2cnc3ccccc3c2)c1	?	?	?	0.0%	64.0	?
CCN(CC)c1ccc(/C=C/C(=O)c2cccnc2)cc1	0.928µM*	·	·	?	18.7	-7.6%
CN(C(=O)c1ccc(NC(=O)Cc2ccccc2)cc1)c1ccccc1	·	25.8%	-14.0%	·	67.4	·
CCOc1cc(-c2noc(CCCC(N)=O)n2)cc(Br)c1OC	?	13.0%	-1.9%	?	6.2	?
COCCNC(=O)C(c1ccc(O)cc1)N(Cc1ccco1)C(=O)CCC(=O)Nc1ccccn1 (stereo not drawn)	-3.0%	-1.4%[46.1 µM]	-5.8%[46.1 µM]	18.1%	6.7	-1.4%
Cc1ccc(-n2c(C)cc(/C=C3\NC(=O)NC3=O)c2C)c(C)c1	13.1µM*	-14.3%	?	13.1µM*	-16.5	5.6%
COc1ccc(OC)c(CCNc2nc3ccccc3c3nc(-c4cccnc4)nn23)c1	·	15.7%[46.1 µM]	·	·	-5.9	·
